Experiment [1] deals with Nuclear receptor coactivator 3 (Homo sapiens) (UniProt Q9Y6Q9). As to the kind of experiment: SRC3 coactivator transcriptional activity inhibitors, confirmation, cell-based, luminescence, quadruplicate (AID 588792).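 Also: 0% = DMSO treated cells and 100% = gossypol at 36 µM.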 Conditions: HEK293 GAL4-SRC3 luciferase reporter, at 3.6 µM, stronger effect = higher value.
The subject of experiment [2] is transactivating tegument protein VP16 (Human herpesvirus 1), Gal4-VP16 luciferase reporter. As to the kind of experiment: VP16 transactivation inhibitors, counter-screen for SRC3 inhibitor project, cell-based, luminescence, high throughput (AID 588794; in the data active = inhibition above about 30%). The conditions noted are these: mammalian cells, VP16-driven luciferase reporter luminescence; at 3.6 µM; stronger effect = higher value.

For experiment [3], the target named is Nuclear receptor coactivator 1 (Homo sapiens) (UniProt Q15788). As to the kind of experiment: SRC1 coactivator transcriptional activity inhibitors, confirmation, cell-based, luminescence, quadruplicate (AID 588820;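 active = mean inhibition above 46.68%, the untreated control wells mean plus 3 SD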;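 also: 0% = DMSO wells and 100% = gossypol 36 µM treated wells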). The conditions noted are these: HEK293 GAL4-SRC1 luciferase reporter, at 3.6 µM, stronger effect = higher value. In general terms: In a reporter assay the amount or activity of a reporter protein is the signal.
Chain of Nuclear receptor coactivator 1 (Homo sapiens) (Q15788 whole entry, looked up, the tested form may be a part): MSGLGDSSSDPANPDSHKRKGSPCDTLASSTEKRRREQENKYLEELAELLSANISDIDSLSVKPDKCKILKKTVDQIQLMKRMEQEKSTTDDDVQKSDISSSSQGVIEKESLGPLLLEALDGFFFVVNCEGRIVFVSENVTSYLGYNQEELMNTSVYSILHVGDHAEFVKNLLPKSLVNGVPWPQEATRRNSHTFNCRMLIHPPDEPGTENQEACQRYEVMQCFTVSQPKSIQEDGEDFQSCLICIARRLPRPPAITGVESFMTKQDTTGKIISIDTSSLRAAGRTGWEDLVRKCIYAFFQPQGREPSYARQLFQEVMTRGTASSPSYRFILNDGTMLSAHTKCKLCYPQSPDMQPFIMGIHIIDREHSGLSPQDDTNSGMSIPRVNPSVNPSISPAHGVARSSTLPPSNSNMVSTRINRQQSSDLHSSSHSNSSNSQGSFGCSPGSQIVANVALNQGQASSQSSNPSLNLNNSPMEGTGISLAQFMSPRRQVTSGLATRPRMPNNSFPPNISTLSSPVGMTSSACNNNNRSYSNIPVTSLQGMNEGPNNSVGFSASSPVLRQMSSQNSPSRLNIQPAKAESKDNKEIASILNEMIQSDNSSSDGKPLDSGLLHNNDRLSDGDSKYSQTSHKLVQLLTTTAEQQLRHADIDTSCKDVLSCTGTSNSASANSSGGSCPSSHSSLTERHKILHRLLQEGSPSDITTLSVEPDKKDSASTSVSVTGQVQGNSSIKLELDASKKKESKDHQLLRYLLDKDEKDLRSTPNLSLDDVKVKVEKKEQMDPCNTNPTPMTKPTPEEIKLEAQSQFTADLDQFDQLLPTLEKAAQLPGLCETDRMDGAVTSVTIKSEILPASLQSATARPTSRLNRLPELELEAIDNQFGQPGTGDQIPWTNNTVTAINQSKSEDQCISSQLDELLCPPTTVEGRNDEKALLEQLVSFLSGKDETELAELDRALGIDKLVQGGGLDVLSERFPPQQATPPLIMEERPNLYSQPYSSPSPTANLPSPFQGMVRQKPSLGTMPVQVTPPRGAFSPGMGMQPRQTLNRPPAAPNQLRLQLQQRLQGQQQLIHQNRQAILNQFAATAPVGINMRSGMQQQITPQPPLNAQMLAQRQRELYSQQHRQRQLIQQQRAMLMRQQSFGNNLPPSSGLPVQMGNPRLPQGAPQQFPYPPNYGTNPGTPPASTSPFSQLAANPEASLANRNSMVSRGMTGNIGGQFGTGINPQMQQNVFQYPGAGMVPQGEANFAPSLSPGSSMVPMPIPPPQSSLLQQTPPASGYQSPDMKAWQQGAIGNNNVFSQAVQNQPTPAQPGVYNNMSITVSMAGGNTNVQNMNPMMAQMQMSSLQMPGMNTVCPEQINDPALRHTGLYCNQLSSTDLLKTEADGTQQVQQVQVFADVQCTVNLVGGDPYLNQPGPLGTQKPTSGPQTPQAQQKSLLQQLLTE

Experiment [4] in a line: VP16 transactivation inhibitors, counter-screen for SRC1 inhibitor project, cell-based, luminescence, high throughput (AID 588824; in the data active = inhibition above about 25%). Conditions: cell-based VP16 transactivation luciferase luminescence; at 3.6 µM; stronger effect = higher value.
Experiment [5] is described as follows: StAR promoter reporter inhibitors, counter-screen for LRH-1 inverse agonist project, cell-based, luminescence, high throughput (AID 651611; in the data active = inhibition above about 28%). The conditions noted are these: StAR promoter luciferase reporter counterscreen, at 3.6 µM, stronger effect = higher value.
In experiment [6] the target is Nuclear receptor subfamily 5 group A member 2 (Homo sapiens) (UniProt O00482). As to the kind of experiment: LRH-1 (NR5A2) inverse agonists, retest, confirmation, cell-based, luminescence (AID 651613; in the data active = inhibition above about 42%;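 also: HEK293T cells co-transfected with LRH-1 and StAR promoter luciferase reporter; 0% = vehicle wells and 100% = parental cells lacking receptor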). The conditions noted are these: cell-based LRH-1 luciferase reporter, inverse agonism; at 3.6 µM; stronger effect = higher value.
Chain of Nuclear receptor subfamily 5 group A member 2 (Homo sapiens) (O00482 whole entry, looked up): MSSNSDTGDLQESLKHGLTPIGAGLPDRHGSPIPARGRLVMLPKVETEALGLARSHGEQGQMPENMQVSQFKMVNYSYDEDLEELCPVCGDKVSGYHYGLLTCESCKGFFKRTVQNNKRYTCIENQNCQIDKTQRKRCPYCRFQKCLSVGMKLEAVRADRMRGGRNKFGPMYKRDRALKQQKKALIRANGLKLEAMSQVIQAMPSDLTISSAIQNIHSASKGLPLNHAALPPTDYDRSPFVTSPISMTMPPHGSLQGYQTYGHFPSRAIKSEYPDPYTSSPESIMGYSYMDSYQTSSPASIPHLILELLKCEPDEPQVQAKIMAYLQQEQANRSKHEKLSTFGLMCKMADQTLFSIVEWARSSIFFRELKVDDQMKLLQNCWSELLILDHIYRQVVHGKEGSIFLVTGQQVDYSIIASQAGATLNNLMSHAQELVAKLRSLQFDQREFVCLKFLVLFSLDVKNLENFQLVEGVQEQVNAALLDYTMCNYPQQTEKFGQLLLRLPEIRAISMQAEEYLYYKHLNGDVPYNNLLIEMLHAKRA
In experiment [7] the target is Steroidogenic factor 1 (Homo sapiens) (UniProt Q13285). As to the kind of experiment: SF1 (NR5A1) inverse agonists, counter-screen for LRH-1 inverse agonist project, cell-based, luminescence, high throughput (AID 651614; in the data active = inhibition above about 44%;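 also: cells cotransfected with StAR promoter reporter and SF1 expression vector; 0% = vehicle on cells with receptor and 100% = vehicle on cells lacking receptor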). Conditions: cell-based SF1 luciferase reporter, at 3.6 µM, stronger effect = higher value. A general note: The purpose of a counterscreen is to sort out artefacts and off-target activity.
Chain of Steroidogenic factor 1 (Homo sapiens) (Q13285 whole entry, looked up): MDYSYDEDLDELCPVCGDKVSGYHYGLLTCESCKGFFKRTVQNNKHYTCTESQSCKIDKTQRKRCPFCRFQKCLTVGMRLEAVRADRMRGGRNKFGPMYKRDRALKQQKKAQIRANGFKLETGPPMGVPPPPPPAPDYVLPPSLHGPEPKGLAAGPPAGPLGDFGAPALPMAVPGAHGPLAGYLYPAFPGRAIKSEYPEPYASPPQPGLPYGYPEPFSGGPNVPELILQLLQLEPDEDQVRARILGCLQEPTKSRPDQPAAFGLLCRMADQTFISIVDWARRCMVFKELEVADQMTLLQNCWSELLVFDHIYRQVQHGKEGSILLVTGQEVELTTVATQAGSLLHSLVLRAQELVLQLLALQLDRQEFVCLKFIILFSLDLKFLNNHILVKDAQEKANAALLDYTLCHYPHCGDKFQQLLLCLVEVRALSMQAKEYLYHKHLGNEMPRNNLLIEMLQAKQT

The nature of experiment [8]: VP16 transactivation reporter inhibitors, counter-screen for LRH-1 inverse agonist project, cell-based, luminescence, high throughput (AID 651615; in the data active = inhibition above about 33%). The conditions noted are these: Gal4-VP16 luciferase reporter cells, at 3.6 µM, stronger effect = higher value.
In experiment [9] the test system is transactivating tegument protein VP16 (Human herpesvirus 1). As to the kind of experiment: VP16 transactivation reporter inhibitors, counter-screen for SRC2 inhibitor project, cell-based, luminescence, single concentration (AID 652007; in the data active = inhibition above about 36%). The conditions noted are these: cell-based VP16 transactivation luciferase reporter, at 8.9 µM, stronger effect = higher value.
The target in experiment [10] is Nuclear receptor coactivator 2 (Homo sapiens) (UniProt Q15596). Kind of experiment: SRC2 coactivator transcriptional activity inhibitors, confirmation, cell-based, luminescence, HEK293, triplicate (AID 652008;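 active = mean inhibition above 46.5%, the solvent-only control mean plus 3 SD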;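 also: 0% = DMSO-treated cells and 100% = Gossypol at 36 µM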). The conditions noted are these: HEK293 GAL4-SRC2 luciferase reporter, at 8.9 µM, stronger effect = higher value.

For orientation: inhibition means the change of the read-out against control, counted positive when it falls.

Values without a mark were called inactive. Active and inactive are the calls of the source.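 The calls were made as follows, unless noted: active = mean inhibition over 43.08%, the solvent-only control mean plus 3 SD; inactive = the rest.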

Chain of Nuclear receptor coactivator 3 (Homo sapiens) (Q9Y6Q9 whole entry, looked up, the tested form may be a part): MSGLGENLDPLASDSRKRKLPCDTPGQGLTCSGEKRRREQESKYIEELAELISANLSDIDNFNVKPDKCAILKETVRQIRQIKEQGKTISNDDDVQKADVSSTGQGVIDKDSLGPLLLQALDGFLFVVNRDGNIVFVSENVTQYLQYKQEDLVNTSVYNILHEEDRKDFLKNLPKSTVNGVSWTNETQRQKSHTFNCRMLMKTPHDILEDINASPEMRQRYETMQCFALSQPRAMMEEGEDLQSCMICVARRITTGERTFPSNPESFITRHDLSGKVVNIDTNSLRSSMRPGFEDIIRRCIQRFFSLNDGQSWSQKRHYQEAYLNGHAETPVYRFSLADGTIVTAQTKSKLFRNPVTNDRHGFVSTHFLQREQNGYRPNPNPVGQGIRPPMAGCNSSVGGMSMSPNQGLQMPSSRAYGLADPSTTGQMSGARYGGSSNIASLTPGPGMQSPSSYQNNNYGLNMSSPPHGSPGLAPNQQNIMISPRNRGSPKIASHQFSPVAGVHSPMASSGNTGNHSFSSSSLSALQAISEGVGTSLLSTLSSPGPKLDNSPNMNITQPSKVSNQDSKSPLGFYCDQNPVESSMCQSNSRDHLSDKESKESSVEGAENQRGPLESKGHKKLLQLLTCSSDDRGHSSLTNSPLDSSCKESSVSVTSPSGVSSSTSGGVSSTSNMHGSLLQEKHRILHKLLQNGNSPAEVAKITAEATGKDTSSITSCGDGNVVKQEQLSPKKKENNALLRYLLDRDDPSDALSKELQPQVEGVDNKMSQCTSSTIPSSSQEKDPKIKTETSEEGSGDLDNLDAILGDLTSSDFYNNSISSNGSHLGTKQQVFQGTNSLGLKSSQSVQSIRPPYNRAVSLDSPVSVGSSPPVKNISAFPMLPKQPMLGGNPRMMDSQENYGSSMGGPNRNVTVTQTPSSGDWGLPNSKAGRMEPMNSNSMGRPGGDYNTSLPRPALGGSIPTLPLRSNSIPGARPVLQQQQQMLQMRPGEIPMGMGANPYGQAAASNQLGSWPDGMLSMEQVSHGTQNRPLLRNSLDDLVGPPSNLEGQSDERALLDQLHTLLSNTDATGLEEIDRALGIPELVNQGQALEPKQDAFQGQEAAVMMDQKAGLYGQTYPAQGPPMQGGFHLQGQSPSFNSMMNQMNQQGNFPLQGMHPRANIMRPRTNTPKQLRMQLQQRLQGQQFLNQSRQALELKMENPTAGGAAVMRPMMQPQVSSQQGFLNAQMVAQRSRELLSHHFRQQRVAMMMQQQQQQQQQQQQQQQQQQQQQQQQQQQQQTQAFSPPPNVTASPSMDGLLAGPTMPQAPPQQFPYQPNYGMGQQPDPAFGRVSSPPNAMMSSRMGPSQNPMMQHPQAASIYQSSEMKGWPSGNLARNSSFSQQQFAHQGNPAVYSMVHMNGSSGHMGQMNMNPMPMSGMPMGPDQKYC

`CC(N)C(=O)NC1C2C(=C(O)CC(O)C2O)C(=O)OC1(C)C(Cl)Cl` (configuration not stated): the inhibition in experiment [1] was 98.8% (active); in [2] it was 96.8% (active); in experiment [3], 88.6% (active); in experiment [4] it was 96.8% (active); in experiment [5] it was 96.4% (active); in experiment [6], 110% (active). Moreover, the inhibition in experiment [7] is 98.5% (active); in [8] it was 98.3% (active); in experiment [9] it was 77.2% (active); in experiment [10], 74.3% (active).

Take `CC1=CC2OC3CC4OC(=O)C=CC=CC(C(C)O)OCC(O)C5(C)OC5C(=O)OCC2(CC1O)C4(C)C31CO1` (configuration not stated): the inhibition was 98.6% (active) in experiment [1]; 96.2% (active) in [2]; 96.5% (active) in experiment [3]; 95.1% (active) in experiment [4]; 94.8% (active) in experiment [5]; 108% (active) in [6]. The inhibition is 96.5% (active) in experiment [7], 96.2% (active) in experiment [8], 82.1% (active) in experiment [9] and 73.5% (active) in [10].

For the compound `C[C@]12CC[C@H](O)C[C@H]1CC[C@@H]1[C@@H]2CC[C@]2(C)[C@@H](C3=CC(=O)OC3)CC[C@]12O`, the inhibition is 95.3% (active) in [1]; 82.7% (active) in experiment [2]; 58.7% (active) in [3]; 80.1% (active) in [4]; 95.7% (active) in experiment [5]; 110% (active) in experiment [6]. The inhibition in experiment [7] is 97.4% (active); in experiment [8], 87% (active); in experiment [9], 56% (active); in [10], 30.2%.

`O=C(Nc1ccc(OC(=O)N2CCCCC2)cc1)N1CCOCC1`: the inhibition is 24.1% in [1]; 1.46% in experiment [2]; 9.87% in [3]; -2.66% in experiment [4]; 29.4% (active) in experiment [5]; 19.7% in experiment [6]. In addition, the inhibition in [7] is 37.9%; in [8], 14.3%; in experiment [9], 35%; in [10] it was 68.5% (active).

With `CC(=O)OC1CC(OC2C(O)CC(OC3C(O)CC(OC4CCC5(C)C(CCC6C5CC(O)C5(C)C(C7=CC(=O)OC7)CCC65O)C4)OC3C)OC2C)OC(C)C1OC1OC(CO)C(O)C(O)C1O` (configuration not stated), the inhibition in experiment [1] is 97.8% (active); in experiment [2] it was 88.9% (active); in [3], 73.8% (active); in experiment [4] it was 86.5% (active); in [5], 95% (active); in experiment [6], 109% (active). The inhibition in experiment [7] was 97.9% (active); in experiment [8], 89.4% (active); in [9], 64.3% (active); in experiment [10], 28.8%.

In the case of `O=C1CN=C(c2ccc[nH]2)c2cc(Cl)ccc2N1`, the inhibition in experiment [1] was 76% (active); in [2], 57.9% (active); in [3] it was 53.3% (active); in experiment [4], 57.5% (active); in experiment [9] it was 30.2%; in experiment [10] it was 44%.

As for `CC1OC(OC2CC(O)C3(CO)C4C(O)CC5(C)C(C6=CC(=O)OC6)CCC5(O)C4CCC3(O)C2)C(O)C(O)C1O` (configuration not stated), the inhibition in [1] was 97.2% (active); in experiment [2] it was 89.1% (active); in [3] it was 80.3% (active); in [4] it was 87.2% (active); in experiment [6] it was 109% (active); in experiment [7], 96% (active). The inhibition in [8] is 93.5% (active); in experiment [9] it was 70.9% (active); in experiment [10] it was 54% (active).

In the case of `C=C1C(=O)O[C@@H]2C[C@@H](C)[C@@H]3C=CC(=O)[C@@]3(C)[C@@H](O)[C@H]12`, the inhibition in experiment [1] is 42.1%; in [2], 92.5% (active); in experiment [4] it was 91.7% (active); in experiment [9] it was 96% (active); in [10], 93.7% (active).

Take `C=C1C(=O)OC2CC(C)C3C=CC(=O)C3(C)C(O)C12` (configuration not stated): the inhibition was 38% in experiment [1]; 90.7% (active) in experiment [2]; 90.6% (active) in experiment [4]; 62.5% (active) in [5]; 88.6% (active) in experiment [6]; 90.1% (active) in experiment [7]. The inhibition in [8] is 91.2% (active).

Consider `CC12CCC3C(CCC4(O)CC(O)CCC34C=O)C1(O)CCC2C1=CC(=O)OC1` (configuration not stated), for which the inhibition is 90% (active) in [1]; 67.4% (active) in experiment [2]; 14.4% in experiment [3]; 67.5% (active) in experiment [4]; 109% (active) in [6]; 96.2% (active) in experiment [7].

As to `N#Cc1cn(C2OC(CO)C(O)C2O)c2ncnc(N)c12` (configuration not stated), the inhibition in experiment [1] is 81.4% (active); in experiment [2], 91.3% (active); in experiment [3], -24%; in experiment [4], 89.7% (active); in [5], 82% (active); in experiment [6], 107% (active). Further, the inhibition in experiment [7] was 94.1% (active); in experiment [8], 91% (active); in [9], 30.4%; in [10], 48.3% (active).

For `CC12CCC(O)CC1CCC1C2CCC2(C)C(C3=CC(=O)OC3)CCC12O` (configuration not stated), the inhibition in experiment [1] was 97.6% (active); in experiment [2], 87.9% (active); in experiment [3] it was 70.6% (active); in [4], 87.4% (active); in experiment [5], 95.7% (active); in experiment [6], 110% (active). Also, the inhibition was 98.2% (active) in experiment [7], 89% (active) in [8], 58.5% (active) in experiment [9] and 23.6% in [10].

As to `C[C@H]1C[C@@H](C)C(=O)[C@@H]([C@H](O)CC2CC(=O)NC(=O)C2)C1`, the inhibition in experiment [1] is 96.7% (active); in experiment [2] it was 92.3% (active); in experiment [3] it was 82.3% (active); in [4], 91.3% (active); in experiment [6], 110% (active); in [7] it was 97.9% (active). Moreover, the figures for the inhibition in experiment [9] and in [10] were 63.2% (active) and 62.9% (active), respectively.

As to `O=c1[nH]c(O)c(N=Nc2ccc3c(c2)OCCO3)c(=O)[nH]1`, the inhibition was 53.3% (active) in experiment [1]; 25.7% in experiment [2]; 6.27% in [3]; -1.38% in [4]; 22.6% in experiment [5]; 9.98% in [6]. Further, the inhibition in [7] was 42.1%; in experiment [8] it was 9.89%; in experiment [9], 33.9%; in experiment [10], 63.6% (active).

With `CCN1CCN(c2ncnc3ccc(Br)cc23)CC1`, the inhibition in [1] was 56.6% (active); in [2], 54.3% (active); in experiment [3], 72.2% (active); in [4], 44.9% (active); in experiment [9], 2.45%; in experiment [10], 36.7%.

(Values after PubChem BioAssay.)
